Reference: PubChem BioAssay AID624304 (Sanford-Burnham Center for Chemical Genomics, 2012)
Among all 360,000 compounds or so, about 1,800 (0.5%) were called active. For the sample, actives were picked, then their nearest neighbours and some compounds at random. A number with no mark means an inactive call.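 Rule for the calls: active = interference check ratio from 0.5 to 1.5 plus GFP to RFP signal ratio inhibition reaching or exceeding a fixed threshold (cut at about 30% in these data, passing the limit was not always enough); inactive = the rest.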

Test: gst-4 reporter inhibition in live C. elegans – whole organism, uHTS, GFP/RFP fluorescence ratio, strain VP596, SKN-1 inhibitor project, primary screen (AID 624304)
Conditions: C. elegans VP596 Pgst-4::GFP/RFP ratio, acrylamide-induced, 24 h; at 21.8 µM; hits give high values
For `CC1Cc2ccccc2N1S(=O)(=O)c1cccc(C(=O)OCC(=O)N2CCOCC2)c1` (stereo not given), the inhibition was 17.4%. With `O=S(=O)(NC1CC2CCC1C2)c1ccc(Cl)cc1` (stereo not given) the inhibition was 8.97%. In the case of `O=S(=O)(Cc1cc(Sc2ccccc2)nc(-c2ccccc2)n1)c1ccccc1`, the inhibition is reported as 44.9% (active). `O=C(NCc1ccccc1)C1CCN(C(=O)Cc2ccccc2)CC1` gave an inhibition of 9.03%. For `CCOc1cc(CO)ccc1OCC(=O)N1CCCCC1`, the inhibition was 7.04%. With `COc1ccc2nc(N3CCN(C(=O)c4ccc([N+](=O)[O-])o4)CC3)sc2c1` the inhibition was 2.32%. `NC(=O)C1(Nc2ccc(-c3ccccc3)cc2)CCCC1` showed an inhibition of 13.2%. In the case of `O=C1/C(=C/c2cccs2)CCC1C1CCCC1` (stereo not given), the inhibition is reported as 41.6% (active). Compound `Cc1cc(NC(=O)CCN2CCN(Cc3ccccc3)CC2)ccc1Br` has an inhibition of 1.51%. `CCOc1ccc(N2C(=O)/C(=C/c3ccc(C)o3)N(C)C2=S)cc1` gave an inhibition of -1.02%. `Cc1ccc(-c2nc(CS(=O)CC(=O)NC3CCCC3)c(C)o2)cc1` (stereo not given) gave an inhibition of 5.39%. Work on `CC(=O)NC1CC2CCCC(C1)N2CC(=O)Nc1ccccc1` (stereo not given) yielded an inhibition of -18.6%. With `O=C(NCCCn1ccnc1)C(=O)NCC1OCCN1S(=O)(=O)c1cc(F)ccc1F` (stereo not given) the inhibition was -7.89%. `O=C(OCC(=O)N1CCCC1=O)c1cc(S(=O)(=O)N2CCOCC2)ccc1Cl` showed an inhibition of 6.4%. With `CC1(C(=O)NS(=O)(=O)c2cccs2)CCN1C(=O)Cc1ccc(-c2ccccc2)cc1` (stereo not given) the inhibition was 35.1% (active). `O=S(=O)(Cc1cc(Cl)nc(-c2cccnc2)n1)c1ccccc1` gave an inhibition of -15.6%. Compound `COc1ccc2nc(-c3ccccn3)ccc2c1` has an inhibition of 18.4%. With `CCC(C)NC(=O)c1ccccc1NC(=O)c1ccccc1N(C)S(C)(=O)=O` (stereo not given) the inhibition was -2.01%. For `c1ccc(Nc2nc(-c3ccncc3)cs2)nc1`, the inhibition was 38.3% (active). `Cc1ccc(-n2ncc3c(=O)n(-c4ccc(C)c(C)c4)c(-c4ccco4)nc32)cc1` gave an inhibition of 18.1%. `O=C(CSc1ccccc1)Nc1cccc(S(=O)(=O)N2CCCCC2)c1` showed an inhibition of 12.9%. For `COc1ccc(C)cc1NC(=O)c1[nH]c(C)c(C(C)=O)c1C`, the inhibition was -2.27%. With `O=S1(=O)CSCS(=O)(=O)C1` the inhibition was 10.6%. For `O=C(Nc1ccc(-c2nnc(-c3ccccc3)o2)cc1)c1ccc(Br)o1`, the inhibition was 34.6% (active). `CCCC(=O)N1CCC1(C)C(=O)NCc1ccc(C(C)C)cc1` (stereo not given) gave an inhibition of 14.8%. Compound `Cc1cc(C(=O)COc2ccccc2[N+](=O)[O-])c(C)n1-c1cccc(S(=O)(=O)N2CCOCC2)c1` has an inhibition of 7.44%. `C=CC[C@@H](CC(=O)NCCO)C(=O)N[C@H](C)COC(=O)[C@@H](CC=C)CC(=O)OC(C)(C)C` showed an inhibition of 4%. For `Fc1ccc(COc2ccc(-c3nnco3)cc2)cc1`, the inhibition was 77.7% (active). With `Cn1c(-c2ccco2)nc2cc3ccccc3cc21` the inhibition was 41.7% (active). `Cc1ccc2cc(CCNC(=O)c3c(-c4ccccc4Cl)noc3C)c(=O)[nH]c2c1` showed an inhibition of 11.2%. With `O=[N+]([O-])c1ccc(N/N=C/c2ccccc2)cc1` the inhibition was 41.2% (active). In the case of `COc1cccc(CNc2nc(NCc3ccccc3OC)nc3ccsc23)c1`, the inhibition is reported as 43.2% (active). Compound `O=C(C1CCN(S(=O)(=O)c2cnc[nH]2)CC1)N1CCN(Cc2ccc3c(c2)OCO3)CC1` has an inhibition of 17.4%. Work on `COc1ccc(C(=O)N/N=C(\C)CC(=O)Nc2ccc(Cl)cn2)cc1` yielded an inhibition of 3.73%. For `COCCn1cnc2c1c(=O)n(CC(=O)NN)c(=O)n2Cc1ccccc1`, the inhibition was 5.34%. For `Cc1cccc(OCC(=O)Nc2ccccc2F)c1`, the inhibition was 11.3%. With `Cn1c(CC(=O)Nc2ccc(F)cc2)nnc1SCC(=O)NC1CCCCC1` the inhibition was 7.79%. In the case of `Cc1ccc(Sc2cc(N3CCOCC3)nc(-c3ccccc3)n2)cc1`, the inhibition is reported as 7.71%. Work on `CC(C)Sc1nc(N)nc2c1ncn2C1OC(CO)C(O)C1O` (stereo not given) yielded an inhibition of 8.48%. `CCCNC(=O)C1(C)CCN(C(=O)c2ccccc2OC(F)(F)F)C1` (stereo not given) showed an inhibition of -0.325%. For `FC(F)(F)c1ccnc(Oc2ccc(C3=NCCS3)cc2)c1`, the inhibition was 44.7% (active). With `COc1cc2c(C(=O)N3CCN(C)CC3)c(CSc3ccccc3)n(C)c2cc1Br` the inhibition was -4.81%. With `CNS(=O)(=O)c1ccc2c(c1)[nH]c(=S)n2C` the inhibition was 45.2% (active). `NS(=O)(=O)c1ccccc1NC(=O)c1c(O)c2ccccc2[nH]c1=O` gave an inhibition of 5.41%. With `O=C(CC(O)(C(F)(F)F)C(F)(F)F)Nc1ccc(Cl)c(Cl)c1` the inhibition was 50.1% (active). For `CCn1c(=O)n(CC)c2cc(N3CCCC3)c(NC(=O)c3ccccc3Br)cc21`, the inhibition was -26.6%. Compound `Cc1ccc(C(NC(=O)C2CCN(CCOc3ccc(Cl)cc3Cl)CC2)c2ccccn2)cc1` (stereo not given) has an inhibition of -6.91%. For `CCn1c(=S)[nH]c2cc(S(=O)(=O)N3CCOCC3)ccc21`, the inhibition was -5.66%. `COc1ccc(CC(NC(C)=O)C(=O)NC2CCN(C(=O)Nc3ccc(C#N)cc3)CC2)cc1OC` (stereo not given) gave an inhibition of 11.3%. Work on `Cc1cc(C)cc(NC(=O)C2CCCN(S(=O)(=O)c3ccc4[nH]c(=O)ccc4c3)C2)c1` (stereo not given) yielded an inhibition of 11.9%. `COC(=O)c1ccc(C2NC(=O)NC(C)=C2C(=O)N(C)C)cc1` (stereo not given) showed an inhibition of 0.51%. `CCS(=O)(=O)c1ccc(-c2cccc(NC(=O)c3ccc(Br)o3)c2)nn1` showed an inhibition of 19.3%. `Cc1ccc(-c2ccc(CN3C(C(C)C)C(=O)N(Cc4cn(CCC5OCCO5)nn4)CCS3(=O)=O)cc2)cc1` (stereo not given) gave an inhibition of 12.6%. In the case of `Cc1cc(N=Nc2ccc3ccccc3c2)ccc1O`, the inhibition is reported as 44.4% (active). With `COC[C@@H]1NS(=O)(=O)c2ccc(Br)cc2O[C@H]1c1ccccc1` the inhibition was 14.6%. In the case of `Cn1nnnc1SCC(=O)Nc1cccc(S(=O)(=O)N2CCCCC2)c1`, the inhibition is reported as 6.32%. `Cc1nn(CC2CC2)c(=O)n1N(C)c1ncc(C(F)(F)F)cc1Cl` showed an inhibition of 3.57%. Compound `C=CCNc1nc(Nc2ccc(Cl)cc2)nc(OC)n1` has an inhibition of 13.7%. `CCN(CC)C(=O)CSc1nc2ccccc2o1` showed an inhibition of 0.512%. With `O=C(CN1C2CCC1CC(NC(=O)C1CC1)C2)NCc1ccccc1` (stereo not given) the inhibition was 35.8% (active). Work on `Cc1ccc(NC(=O)CSc2nn3c(=O)c(C)nnc3s2)cc1Cl` yielded an inhibition of 20.9%. With `COc1ccc(N2CCN(C(=O)C3CCN(S(=O)(=O)c4ccc(C)cc4)CC3)CC2)cc1` the inhibition was 5.77%. `Nc1nc(NCCCN2CCOCC2)nc(Nc2ccccc2)c1[N+](=O)[O-]` gave an inhibition of 5.52%. Compound `CCN1CCN(c2sc(S(C)(=O)=O)nc2S(=O)(=O)c2ccc(Cl)cc2)CC1` has an inhibition of -10.1%. For `CCN(CC)P(=O)(/C(Cl)=C\Nc1c(C)n(C)n(-c2ccccc2)c1=O)N(CC)CC`, the inhibition was 38.6% (active). `COC(=O)c1ccc(N(CC(=O)NC2CCCC2)C(=O)CNC(=O)c2ccco2)cc1` gave an inhibition of 13.4%. With `CC/C(=N/Nc1ccccc1)c1cnnc(SC)n1` the inhibition was 10.2%. `O=C(C1CCCO1)N1CCN(C(=O)C23CC4CC(CC(C4)C2)C3)CC1` (stereo not given) gave an inhibition of 24.4%. For `Cc1nn(-c2ncc(C(F)(F)F)cc2Cl)c(=O)n1-c1ccccc1`, the inhibition was 35.6% (active). For `COc1cccc(OC)c1C(=O)Nc1ccc(Cc2ccncc2)cc1`, the inhibition was -3.1%. For `COc1cc2ccccc2cc1C(=O)Nc1ccncc1`, the inhibition was 36.2% (active). With `O=C(NCCCN1CCOCC1)C1CCCN(S(=O)(=O)N2CCCCC2)C1` (stereo not given) the inhibition was 6.87%. For `Cc1cc(OCc2cc(C(=O)NCc3cc(C(C)C)no3)no2)cc(C)c1Cl`, the inhibition was 1.98%. With `CSc1ccc(CNC(=O)c2ccc(NC(=O)C3=CSCCO3)cc2)cc1` the inhibition was 22.9%. With `CC(=O)N(CN1C(=O)C2CC=CCC2C1=O)c1cccc(Cl)c1` (stereo not given) the inhibition was 36.1% (active). In the case of `CC1CCCC(C)N1C(=O)CSc1nnnn1C1CCCC1` (stereo not given), the inhibition is reported as -2.05%. Work on `Cc1c(NC(=S)Nc2ccccc2)c(=O)n(-c2ccccc2)n1C` yielded an inhibition of 13.7%. Work on `CCC(C)(C)c1ccc(OCC(=O)N(C)C)c(C(C)(C)CC)c1` yielded an inhibition of 2.98%. Work on `C=CCC1(C(=O)N(C)Cc2ccccc2)CCN(C(=O)OC(C)(C)C)CC1` yielded an inhibition of 4.4%. `CN1CCN(S(=O)(=O)c2ccc(N3CCN(c4ccccc4O)CC3)c([N+](=O)[O-])c2)CC1` gave an inhibition of -7.8%. `COc1ccc(C(=O)NC(C)Cn2nc(C)cc2C)cc1OC1CCN(C(C)=O)CC1` (stereo not given) showed an inhibition of 8.35%. In the case of `CCCNC(=O)C1(C)CCN1C(=O)Cc1ccc(-c2ccccc2)cc1` (stereo not given), the inhibition is reported as -5.8%. `Cc1cccc(N2CCN(C(=O)c3cccc(S(=O)(=O)N4CCc5ccccc5C4)c3)CC2C)c1` (stereo not given) gave an inhibition of -16.8%. `CCc1ccc(-c2nc(SCC(=O)NC3CCCC3)n[nH]2)cc1` gave an inhibition of 3.3%. With `O=C(Nc1ccc(Oc2ccccc2)cc1)c1ccco1` the inhibition was 38.8% (active). `CCOC(=O)c1cccc(NC(=O)CN2C(=O)C3CC=CCC3C2=O)c1` (stereo not given) showed an inhibition of 6.29%. With `CC(C)(CNCC(O)c1ccccc1)N1CCOCC1` (stereo not given) the inhibition was -7.82%. `CCOC(=O)C1=C(CNC2CCCCC2)NC(=O)NC1c1cc(C)ccc1C` (stereo not given) showed an inhibition of -5.96%. With `O=C(O)c1cccc(S(=O)(=O)N2CC=C(c3ccccc3)CC2)c1` the inhibition was -4.6%. `CC(Cc1cccs1)N(Cc1ccc(Cl)cc1)C(=O)c1ccncc1` (stereo not given) showed an inhibition of 8.76%. Compound `O=C(CSc1cccc[n+]1[O-])c1ccc(-c2ccccc2)cc1` has an inhibition of -20.6%. `CCC(=O)N1CCc2cc(S(=O)(=O)CCC(=O)N3CCN(c4ccccc4F)CC3)ccc21` showed an inhibition of 20.2%. Work on `CNC(=O)/C(C#N)=C/c1c(F)cccc1Cl` yielded an inhibition of 14.6%. For `Cc1cccc(NC(=O)NC2(C)CCS(=O)(=O)C2)c1` (stereo not given), the inhibition was -6.44%. Work on `Cc1ccc(NC(=O)NC(=O)CSc2nnc(-c3ccc(OC(F)F)cc3)n2N)c(C)c1` yielded an inhibition of 1.8%.
